High-throughput results from PubChem.
A selection follows.
aSyn 5UTR act = Activators via SNCA 5'UTR binding, MLPCN; alpha-synuclein 5'UTR reporter, activators screen; activity score, % (tested at 7.5 µM), hits read low; hit rate 7.1% among 300,000; AID 1814, 2009; in the data active means activity score below about -60%
* hit, by the source's call.

`O=c1c(Cl)c(Cl)cnn1Cc1nnc(-c2ccc(Cl)cc2)o1` gave aSyn 5UTR act -179*.
For COc1ccc(C(=O)CC(=O)C(=O)Nc2ccc(C)c(C)c2)cc1 the results were aSyn 5UTR act -63*.
COc1ccc(C(=O)NC(=S)NNC(=O)c2ccc3ccccc3n2)cc1 was read as aSyn 5UTR act 73.
For COc1ccc(C(=O)Nc2ccc3ccccc3n2)cc1OC the results were aSyn 5UTR act -139*.
Screening Clc1cccc(Cl)c1/C=C/c1nc2ccccc2[nH]1 returned aSyn 5UTR act -149*.
Screening O=C(Nc1ccc(NC(=O)c2ccc([N+](=O)[O-])o2)cc1Cl)c1ccco1 returned aSyn 5UTR act -173*.
`Cc1cc(C)cc(N(CC(=O)Nc2ccc(-c3nc4ccc(C)cc4s3)cc2)S(C)(=O)=O)c1` gave aSyn 5UTR act -100*.
For CCCCN(CCCC)C(=S)N/N=C/c1c(C)[nH]n(-c2ccccc2)c1=O the results were aSyn 5UTR act 93.
COc1ccc(-c2csc(N3CCSCC3)n2)cc1 was read as aSyn 5UTR act -225*.
`CC(C)CN(C(=O)c1ccc(=O)n(C)n1)c1nc2ccccc2s1` gave aSyn 5UTR act -109*.
CC(=O)N(/N=C1/C(=O)Nc2ccccc21)c1ccccc1 was read as aSyn 5UTR act -114*.
Screening CN(C)c1ccc(C2Nc3ccccc3C(=O)N2CCCN2CCOCC2)cc1 (stereo not given) returned aSyn 5UTR act -120*.
Screening Clc1nnc(NN=C2CCCC2)c2ccccc12 returned aSyn 5UTR act -194*.
Screening NNc1nc2c(-c3cccc(C(F)(F)F)c3)nnn2c2ccccc12 returned aSyn 5UTR act -71*.
Screening Nc1cc(Cl)ccc1Oc1ccc2ccccc2c1 returned aSyn 5UTR act -138*.
For CC(Cc1cccs1)NC(=O)Nc1ccc(Cl)c(Cl)c1 (stereo not given) the results were aSyn 5UTR act -90*.
Screening COc1ccc2c(c1)C(=O)c1ccccc1CO2 returned aSyn 5UTR act -242*.
`O=C(c1cccs1)N1CCn2c1nc1ccccc12` gave aSyn 5UTR act -118*.
COc1ccc(-c2nc(SC)n(C(=O)c3ccco3)n2)cc1 was read as aSyn 5UTR act -130*.
For O=C(Nc1ccccc1)OC1CC2CC1C1CCCC21 (stereo not given) the results were aSyn 5UTR act -141*.
`C/C(=N\Nc1ccc(C(=O)O)cc1)c1ccc(S(=O)(=O)NCc2ccco2)cc1` gave aSyn 5UTR act -75*.
For O=C(CCc1nc2ccccc2c(=O)[nH]1)Nc1nc(-c2cccs2)cs1 the results were aSyn 5UTR act -89*.
For Nc1ccc2c(c1Cl)C(=O)c1ccc(N)c(Cl)c1C2=O the results were aSyn 5UTR act -88*.
Screening CCn1c(SCc2ccccc2Cl)nc2ccccc21 returned aSyn 5UTR act -97*.
O=C(Nc1nc2ccccc2[nH]1)c1cccs1 was read as aSyn 5UTR act -91*.
`O=C(CCSc1nc2ccccc2s1)N/N=C/c1c(O)ccc2ccccc12` gave aSyn 5UTR act 66.
For Cn1cc(NC(=O)OCc2ccc(Cl)cc2)c(C(F)(F)F)n1 the results were aSyn 5UTR act -109*.
`O=c1c(N2CCCCC2)coc2ccccc12` gave aSyn 5UTR act -86*.
Screening COc1cc(OC)c(C(=O)/C=C/c2ccccc2)c(O)c1O returned aSyn 5UTR act -92*.
`COc1ccc(NC(=O)c2ccccc2)c([N+](=O)[O-])c1` gave aSyn 5UTR act -144*.
Screening Cc1cccc(OCCCn2c(=O)sc3ccccc32)c1 returned aSyn 5UTR act -90*.
For Nc1cccn2c(-c3ccc(Cl)cc3)cnc12 the results were aSyn 5UTR act -260*.
O=C(Nc1ncc(Cc2ccccc2Cl)s1)C1CCCO1 (stereo not given) was read as aSyn 5UTR act -89*.
`Fc1cccc(/C=N/Nc2cc(N3CCOCC3)ncn2)c1` gave aSyn 5UTR act -108*.
`CN(C)c1ccc(-c2ccc3c(=O)c4ccccc4n(C)c3c2)cn1` gave aSyn 5UTR act -106*.
`O=C(CCN1C(=O)/C(=C/c2ccccc2Cl)SC1=S)N1CCOCC1` gave aSyn 5UTR act -73*.
`O=C(Nc1cccc(-c2nnc(-c3ccccc3)o2)c1)C1CC1` gave aSyn 5UTR act -89*.
Cc1cc(C(=O)Nc2nc3ccc(Cl)cc3s2)nn1C was read as aSyn 5UTR act -128*.
Screening COc1ccc(NC(=S)Nc2ccc(C)c(Cl)c2)cc1OC returned aSyn 5UTR act -62*.
Screening CCc1c(C)nc2cc(-c3ccc(Cl)cc3)[nH]n2c1=O returned aSyn 5UTR act -98*.
Screening COc1ccc(-c2nc3ccccc3s2)cc1NC(C)=O returned aSyn 5UTR act -127*.
`Cc1ccc(C(=O)Nc2nccs2)s1` gave aSyn 5UTR act -87*.
`O=C(COc1ccc(/C=N/NC(=O)c2ccncc2)cc1)Nc1ccccc1` gave aSyn 5UTR act -72*.
For CCOc1ccc(-c2cc(C(=O)N3CCN(c4ccccn4)CC3)c3ccccc3n2)cc1 the results were aSyn 5UTR act -68*.
`O=[N+]([O-])c1ccc(Cc2nnc(-c3ccccc3Cl)o2)cc1` gave aSyn 5UTR act -172*.
`N#C/C(=C/Nc1ccccc1)c1ccsc1` gave aSyn 5UTR act -79*.
`CNc1ncc(C(=O)c2ccc(Br)cc2)s1` gave aSyn 5UTR act -108*.
O=c1c2c(nc3cc(-c4ccc(Br)cc4)[nH]n13)CCCC2 was read as aSyn 5UTR act -95*.
CCOC(=O)c1cnn(-c2ccccn2)c1N was read as aSyn 5UTR act -116*.
`Cc1ccc(/C=C/C(=O)Nc2nc3ccccc3[nH]2)cc1` gave aSyn 5UTR act -186*.
`O=C(Nc1cccnc1)c1cc2c(s1)-c1ccccc1OC2` gave aSyn 5UTR act -126*.
CC(=O)Nc1nc(C)c(-c2csc(Nc3ccccn3)n2)s1 was read as aSyn 5UTR act -114*.
For Cc1nc2ccc(NC(=O)NCCO)cc2s1 the results were aSyn 5UTR act -64*.
Screening CCCSc1ccc2nc(-c3ccccc3)cn2c1 returned aSyn 5UTR act 111.
Fc1cc(Br)ccc1NC(=S)NCCc1ccccc1 was read as aSyn 5UTR act -119*.
Screening Fc1ccc(/C=N/Nc2ncnc3nc[nH]c23)cc1F returned aSyn 5UTR act -74*.
`O=C(CSc1nc2ccccc2[nH]1)c1ccco1` gave aSyn 5UTR act -127*.
`COc1ccc(C(=O)O/N=C(\N)c2ccc(Cl)cc2)cc1` gave aSyn 5UTR act -196*.
COc1ccc(-c2csc(N=C(N)N)n2)cc1 was read as aSyn 5UTR act -141*.
For O=C(Nc1cnc2sc3c(n2c1=O)CCCC3)c1ccc(F)cc1 the results were aSyn 5UTR act -105*.
COc1ccc2c(c1)sc1nc(-c3ccccc3)cn12 was read as aSyn 5UTR act 105.
For CCOC(=O)C1(Cc2cccc(Cl)c2)CCCN(C(=O)c2cc(C)on2)C1 (stereo not given) the results were aSyn 5UTR act -72*.
`CC(=O)c1ccc(OCc2cc(C(=O)N3CCN(c4ccccc4)CC3C)no2)cc1` (stereo not given) gave aSyn 5UTR act -163*.
COc1ccc(OCc2cc(C(=O)N3CCCCCCC3)no2)c(Cl)c1 was read as aSyn 5UTR act -69*.
